# According to PubChem BioAssay (NCATS):
# Results filed as inconclusive are left out. Where a call stands in place of a potency, no number is given. Calls of active or inactive are those of the source. Calls come from the whole dose curve; as a rule, active = well fitted cell-killing curve with a large enough effect; inconclusive = small, poorly fitted or top-dose-only effect, or effect the other way; inactive = no such curve, though single readings can be large or run the other way.
# Test: Quantitative High-Throughput drug screen in 47 multiple myeloma cell lines against the NCATS MIPE library collection: EJM_DSMZ cell viability assay (AID 1918926; note: nearly all actives have a fitted effect of over 30% in size)
# Conditions: EJM myeloma cell viability, CellTiter-Glo ATP, 48 h; series mostly up to 45.8 µM
# Excerpt: PI: Beverly A. Mock Ph.D.
# Laboratory of Cancer Biology and Genetics,
# Center for Cancer Research, National Cancer Institute,
# National Institute of Health, Bethesda, Maryland
# Drug resistance and disease progression are common in multiple myeloma (MM) patients, underscoring the need for new therapeutic combinations. […] We hypothesized that effective combinations would reduce MYC expression and enhance p16 activity. […] These preclinical data identify potentially useful drug combinations for evaluation in drug-resistant MM and reveal potential mechanisms of combined drug sensitivity.
# Described herein is the primary MIPE qHTS used to cherrypick compounds. Validated compounds were then further tested for potential synergistic activiy.
# [1] Peat TJ, Gaikwad SM, Dubois W, Gyabaah-Kessie N, Zhang S, Gorjifard S, Phyo Z, Andres M, Hughitt VK, Simpson RM, Miller MA, Girvin AT, Taylor A, Williams D, D'Antonio N, Zhang Y, Rajagopalan A, Flietner E, Wilson K, Zhang X, Shinn P, Klumpp-Thomas C, McKnight C, Itkin Z, Chen L, Kazandijian D, Zhang J, Michalowski AM, Simmons JK, Keats J, Thomas CJ, Mock BA. Drug combinations identified by high-throughput screening promote cell cycle transition and upregulate Smad pathways in myeloma. Cancer Lett. 2023 Aug 1;568:216284. doi: 10.1016/j.canlet.2023.216284. Epub 2023 Jun 24. PMID: 37356470; PMCID: PMC10408729.
# SEQUENCE No. (e.g., 1, 2, 3, etc.); […] (e.g., Cells, Incubation, Reagent, etc.); VALUE and DESCRIPTION.
# 1; Cells; 5 uL; white, solid bottom 1536-well Greiner assay plate.
# 2; Compounds; 23 nL; Kalypsis pin tool (Wako USA) equipped with a 1536-well pin head to transfer to the assay plates.
# 3; Incubation; 48 hours; 37C incubation.
# 4; Reagent;5uL; CellTiter Glo (Promega).
# 5; Detector; 425V; Luminescence; Viewlux PerkinElmer.
# NOTES (numbers refer to Sequence numbers above)
# 1. The cell-based screening methods employed in this study were like those previously published. Briefly, the corresponding myeloma cell lines were screened in 1,536-well plates with 500 cells, 5-uL per well for inhibition of cell viability (assessed by measuring ATP levels with CellTiterGlo).
# 2. NCATS MIPE 4.0 library of approved and investigational drugs were added using the Kalypsis pin tool. Wells treated with DMSO only for 100% viability and media only wells for 0% viability were used as controls.
# 3. The assay plates were covered and incubated for 48 hours in a 37C, 5% CO2 incubator with controlled humidity.
# 4. After 48 hours, CellTilter-GloTM luminescent substrate mix (Promega) reagent was added to the assay plate and plates we incubated for 5 min at room temperature.
# 5. Signal was measured as median relative luminescence units on a ViewLux (PerkinElmer) multiplate reader.
# [1] Heske CM, Davis MI, Baumgart JT, Wilson K, Gormally MV, Chen L, Zhang X, Ceribelli M, Duveau DY, Guha R, Ferrer M, Arnaldez FI, Ji J, Tran HL, Zhang Y, Mendoza A, Helman LJ, Thomas CJ. Matrix Screen Identifies Synergistic Combination of PARP Inhibitors and Nicotinamide Phosphoribosyltransferase (NAMPT) Inhibitors in Ewing Sarcoma. Clin Cancer Res. 2017 Dec 1;23(23):7301-7311. doi: 10.1158/1078-0432.CCR-17-1121. Epub 2017 Sep 12. PMID: 28899971; PMCID: PMC6636827.
# Potency is the fitted concentration of half-maximal effect.
row,Compound,Potency
1,CCCCOc1ccc(CC(=O)NO)cc1,5.26 µM (active)
2,CCCCCCNC(=O)n1cc(F)c(=O)[nH]c1=O,inactive
3,CCCCc1oc2ccc(NS(C)(=O)=O)cc2c1C(=O)c1ccc(OCCCN(CCCC)CCCC)cc1,16.6 µM (active)
4,CCCc1cc(C(N)=S)ccn1,inactive
5,CC(C)(C)NC(=O)[C@H]1CC[C@H]2[C@@H]3CC[C@H]4NC(=O)C=C[C@]4(C)[C@H]3CC[C@]12C,0.662 µM (active)
6,COC(=O)Nc1nc2ccc(C(=O)c3ccccc3)cc2[nH]1,4.69 µM (active)
7,CC(C)(C)C(=O)OCOP(=O)(COCCn1cnc2c(N)ncnc21)OCOC(=O)C(C)(C)C,0.935 µM (active)
8,CCOC(=O)c1ccc(OC(=O)CCCCCN=C(N)N)cc1,inactive
9,COc1c(N2CCNC(C)C2)c(F)cc2c(=O)c(C(=O)O)cn(C3CC3)c12 (stereo not given),inactive
10,O=S(=O)(O)CCS,inactive
11,CN1CCCC(n2nc(Cc3ccc(Cl)cc3)c3ccccc3c2=O)CC1 (stereo not given),1.05 µM (active)
12,O=C(O)c1cn(C2CC2)c2cc(N3CCNCC3)c(F)cc2c1=O,inactive
13,COc1ncnc(NS(=O)(=O)c2ccc(N)cc2)c1OC,inactive
14,CO[C@@H]1[C@@H](OC(N)=O)[C@@H](O)[C@H](Oc2ccc3c(O)c(NC(=O)c4ccc(O)c(CC=C(C)C)c4)c(=O)oc3c2C)OC1(C)C,5.26 µM (active)
15,S=P(N1CC1)(N1CC1)N1CC1,inactive
16,Oc1c(Cl)cc(Cl)c2cccnc12,6.62 µM (active)
17,CCn1cc(C(=O)O)c(=O)c2cc(F)c(N3CCN(C)CC3)cc21,inactive
18,CC(C)NCC(O)c1ccc(NS(C)(=O)=O)cc1 (stereo not given),inactive
19,C[C@@H](NCCCc1cccc(C(F)(F)F)c1)c1cccc2ccccc12,inactive
20,C1CCC(C(CC2CCCCN2)C2CCCCC2)CC1 (stereo not given),26.4 µM (active)

row,Compound,Potency
1,COc1ccc(-c2ccc3cc(C(=O)O)ccc3c2)cc1C12CC3CC(CC(C3)C1)C2,inactive
2,CC(=O)CC(c1ccccc1)c1c(O)c2ccccc2oc1=O (stereo not given),inactive
3,COCCCOc1cc(C[C@@H](C[C@H](N)[C@@H](O)C[C@H](C(=O)NCC(C)(C)C(N)=O)C(C)C)C(C)C)ccc1OC,inactive
4,CCN1CCCC1CNC(=O)c1cc(S(N)(=O)=O)ccc1OC (stereo not given),inactive
5,CNCC[C@H](Oc1cccc2ccccc12)c1cccs1,0.935 µM (active)
6,NC(=O)c1cccnc1,inactive
7,C[C@@H](CN1CC(=O)NC(=O)C1)N1CC(=O)NC(=O)C1,inactive
8,Cc1ncc([N+](=O)[O-])n1CCO,inactive
9,N[C@@H](C(=O)N[C@@H]1C(=O)N2C(C(=O)O)=C(Cl)CS[C@H]12)c1ccccc1,inactive
10,CN1CCN(c2c(F)cc3c(=O)c(C(=O)O)cn(CCF)c3c2F)CC1,inactive
11,COc1cc2c(Nc3ccc(Br)cc3F)ncnc2cc1OCC1CCN(C)CC1,23.5 µM (active)
12,CNC(=O)c1cc(Oc2ccc(NC(=O)Nc3ccc(Cl)c(C(F)(F)F)c3)cc2)ccn1,18.7 µM (active)
13,COc1cc([C@@H]2c3cc4c(cc3[C@H](O)[C@H]3COC(=O)[C@H]23)OCO4)cc(OC)c1OC,inactive
14,O=P(O)(O)C(O)(Cc1cccnc1)P(=O)(O)O,inactive
15,Cc1cccc(Nc2ccncc2S(=O)(=O)NC(=O)NC(C)C)c1,inactive
16,C[C@@H]1C[C@H]2[C@@H]3CCC4=CC(=O)C=C[C@]4(C)[C@@]3(Cl)[C@@H](O)C[C@]2(C)[C@@]1(OC(=O)c1ccco1)C(=O)CCl,4.69 µM (active)
17,Cc1onc(-c2ccccc2Cl)c1C(=O)N[C@@H]1C(=O)N2[C@@H]1SC(C)(C)[C@@H]2C(=O)O,inactive
18,Nc1[nH]c(=O)ncc1F,inactive
19,CS(=O)(=O)c1ccc([C@@H](O)[C@@H](CO)NC(=O)C(Cl)Cl)cc1,inactive
20,CC(C)C1CCC(C(=O)N[C@H](Cc2ccccc2)C(=O)O)CC1 (stereo not given in full),inactive
